Assay outcomes (PubChem BioAssay)
LDHA inh: LDHA (human) enzyme inhibition. P00338. purified LDHA, NADH/diaphorase-resazurin fluorescence; stronger effect = lower value. activity change, % (values are at about 110 or 230 µM). 480,000 compounds, 0.15% hits. AID 1347041; in the data active = activity change below about -30%; inconclusive = mostly about -25% to -30%;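 note: plate controls were DMSO wells for no effect and wells without enzyme for full effect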
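Human LDH5 (2 nM) was incubated with 0.06 mM NADH and 0.2 mM pyruvate for 5 min at room temperature in Tris pH 7.4. Remaining NADH was coupled through diaphorase/resazurin, and resorufin fluorescence was read at 0 and 20 min.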
IL1B secr inh: inflammasome signaling inhibition, IL-1 beta readout. THP-1 LPS/ATP IL-1B secretion, AlphaLISA, 16 h; stronger effect = lower value. activity change, % at 57.5 µM. 360,000 compounds, 4.7% hits; in the data active = activity change below about -50%; inconclusive = mostly about -30% to -49%
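Secreted IL-1B measured by AlphaLISA bead assay after 16 h compound exposure of THP-1 cells; compounds (final up to 57.5 uM) added 1 h before LPS (250 ng/mL) and ATP (1.25 mM) stimulation; lower signal means less secretion.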
RORg inh: inhibitors of mouse ROR gamma transcriptional activity | Potency, µM (highest dose often 53.6 µM), for the others: at the top dose activity change, negative = inhibition, most hits filed as inhibitors | Drosophila S2 Gal4-RORgamma UAS-luciferase reporter, 20 h | P51450 | 310,000 compounds, 5.4% hits; note: potency is the fitted concentration of half-maximal effect; nearly all actives have a fitted effect of over 60% in size
Target sequence (P51450 whole entry, looked up, the tested form may be a part): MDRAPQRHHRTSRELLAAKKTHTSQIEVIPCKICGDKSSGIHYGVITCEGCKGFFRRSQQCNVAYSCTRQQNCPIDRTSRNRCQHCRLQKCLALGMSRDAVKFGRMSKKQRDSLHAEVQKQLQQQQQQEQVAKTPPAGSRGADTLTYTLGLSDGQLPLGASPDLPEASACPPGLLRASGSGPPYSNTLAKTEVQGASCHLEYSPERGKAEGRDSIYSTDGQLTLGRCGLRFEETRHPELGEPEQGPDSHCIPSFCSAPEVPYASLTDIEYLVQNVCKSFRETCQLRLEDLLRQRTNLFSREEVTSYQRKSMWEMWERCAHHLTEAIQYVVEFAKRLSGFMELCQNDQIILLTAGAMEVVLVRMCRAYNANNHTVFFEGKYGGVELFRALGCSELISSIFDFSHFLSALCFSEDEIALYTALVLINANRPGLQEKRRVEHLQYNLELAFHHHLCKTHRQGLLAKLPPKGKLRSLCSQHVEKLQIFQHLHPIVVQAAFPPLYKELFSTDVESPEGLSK
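Read-out: Photinus luciferase luminescence; inhibitors lower reporter signal. Insect Schneider cells with Gal4-ROR gamma fusion under metallothionein promoter, UAS reporter; 700 uM final copper sulfate induction, 20 hr, ambient temperature.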
TDP1 cell CPT: growth inhibition of DT40 Tdp1-/-;hTDP1 cells with camptothecin (screen for TDP1 inhibitors); chicken DT40 Tdp1-/-;hTDP1 cells + 20 nM CPT, ATP luminescence, 48 h; Potency, µM (doses to about 46.2 µM), inactives show at the highest dose activity change, negative = growth inhibition, actives largely listed as inhibitors; 420,000 compounds, 12% hits; note: potency is the fitted concentration of half-maximal effect; nearly all actives have a fitted effect of over 55% in size
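Chicken DT40 Tdp1-/- cells complemented with human TDP1, 400 cells/well, exposed to compounds plus 20 nM camptothecin for at least 48 h at 37 C; viability read as ATP content by CellTiter-Glo luminescence.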
DT40 TDP1 no CPT: qHTS for Inhibitors of human tyrosyl-DNA phosphodiesterase 1 (TDP1): qHTS in cells in absence of CPT; 420,000 compounds, 15% hits; AID 686978, 2013; Potency, µM (top dose mostly 46.2 µM), for inactives: top-dose activity change, negative = growth inhibition, most hits filed as inhibitors; DT40 Tdp1-/- hTDP1 cells, no CPT, ATP luminescence, 48 h; note: potency is the fitted concentration of half-maximal effect; nearly all actives have a fitted effect of over 55% in size
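A cellular qHTS used chicken DT40 cells lacking endogenous Tdp1 but carrying stably transfected human TDP1. Compounds were applied without camptothecin, and cell growth kinetics were judged by ATP-dependent luminescence after ≥48 hr.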
VP16 counter: counter-screen for ROR gamma inhibitors: Gal4-VP16 reporter | Drosophila S2 Gal4-VP16 UAS-luciferase, luminescence, 20 h | Potency, µM (series often up to 53.6 µM), for inactives: top-dose activity, negative = inhibition, usual class: inhibitors | 310,000 compounds, 3.5% hits | AID 2546;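 note: Gal4-VP16 expression switched on by copper sulfate through the metallothionein promoter; potency is the fitted concentration of half-maximal effect; nearly all actives have a fitted effect of over 50% in size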
* hit, by the source's call; ? = inconclusive; nt = not tested or not shown; [ ] = remark or other dose. An excerpt weighted towards active compounds, which were near 18% of everything screened. Unless noted, calls come from the whole dose curve; as a rule, active = well fitted curve in the direction sought with a large enough effect; inconclusive = small, poorly fitted or top-dose-only effect, or another doubt; inactive = no such curve, though single readings can be large; an effect the other way counts as inactive or inconclusive. Unless noted, % is set by controls: 0 for no effect and ±100 for the full control effect.

SMILES	LDHA inh	IL1B secr inh	RORg inh	TDP1 cell CPT	DT40 TDP1 no CPT	VP16 counter
CCCCNc1c(-c2ccc(OC)c(Sc3ccc(OC)cc3)c2)nc2cnccn12	-6.9	55.0	nt	?	23.1µM*	nt
Cc1ccc(S(=O)Cc2nc(-c3ccc(C(=O)NCCCN4CCOCC4)cc3)oc2C)cc1 (stereo unspecified)	1.5	nt	nt	nt	nt	nt
COc1ccc(NC(=O)C2C3C=CC4(O3)C2C(=O)N(CCCN2CCCCC2)C4C(=O)NC2CCCC(C)C2C)cc1 (stereo unspecified)	0.4	-7.0	-7.1%	17.6%	0.1%	6.0%
CC(C)c1cc(=O)oc2cc(OS(=O)(=O)c3ccc(F)cc3)ccc12	-22.0	nt	nt	nt	nt	nt
O=C(NCc1ccc(C(F)(F)F)cc1)c1ccc(-c2ccc(F)c(F)c2)c2ccoc12	-1.2	?	nt	?	?	nt
Cc1ccc2cc(CN(C(=O)c3cccc(Cl)c3)c3ccccc3)c(=O)[nH]c2c1	2.3	nt	nt	11.6µM*	18.4µM*	nt
CC1=C(C(=O)OCC2CCCO2)C(c2ccccc2OC(C)C)C2=C(CC(c3ccco3)CC2=O)N1 (stereo unspecified)	1.5	-9.6	0.5%[0.365 µM]	-30.0%	?	nt
Cc1cc(C)c(OCCCCCn2ccnc2)c(C)c1	-3.4	28.4	11.2µM*	?	14.6µM*	14.1µM*
COC(=O)COc1ccc2c(C)c(-c3ccc(OC)c(OC)c3)c(=O)oc2c1	3.4	nt	nt	nt	nt	nt
O=P(CCCCCCCCCP(=O)(c1ccccc1)c1ccccc1)(c1ccccc1)c1ccccc1	-2.3	-103.6*	?	7.31µM*	8.2µM*	?
COc1ccc(N(CC(=O)NCCc2cccc(C)c2)S(=O)(=O)c2c(C)noc2C)cc1	-1.0	-16.2	15.2%	?	18.4µM*	-13.4%
O=C(c1ccc2c(c1)N(Cc1ccccc1)C(=O)c1ccccc1S2(=O)=O)N1CCc2ccccc21	-5.6	nt	nt	4.11µM*	3.26µM*	nt
COc1ccc(OC)c(-c2cc(C(=O)N3CCN(c4ncccn4)CC3)c3ccccc3n2)c1	2.2	-10.1	?	16.4µM*	18.4µM*	-4.8%
COc1ccc(CC(NC(C)=O)C(=O)NC2CCN(c3c4c(nc5ncnn35)CCC4)CC2)cc1 (stereo unspecified)	-2.0	-8.6	1.2%	-23.9%	0.0%	-6.7%
CCOC(=O)C1CCN(C(=O)c2cccc(S(=O)(=O)N3CCc4ccccc43)c2)CC1	-0.1	30.0	nt	?	?	nt
CCc1ccccc1NC(=O)c1sc2nc3c(cc2c1N)CN(C)CC3	5.1	nt	nt	nt	nt	nt
CCN(CC)CCCN=C1N[C@@H](c2cccc(F)c2)C(C(=O)OC)=C(C)N1Cc1ccccc1	-16.2	-5.0	nt	?	?	nt
Cc1cc(N/N=C/c2ccccc2Cl)nc(NCc2ccccc2)n1	1.3	-68.0*	?	4.61µM*	4.11µM*	?
O=C(c1ccc(Cn2cc(Br)cn2)cc1)N1CCN(c2ccccc2)CC1	-1.7	-10.9	19.4%	14.6µM*	16.4µM*	6.4%
CCCCCCCCOC(=O)c1cc([N+](=O)[O-])c(Sc2ncnc3nc[nH]c23)c([N+](=O)[O-])c1	7.3	-70.7*	nt	2.59µM*	3.26µM*	nt
C/C(CCc1oc2c(Br)cc(Br)cc2c1-c1ccc(C)o1)=N\O	6.4	10.7	-99.7%	16.4µM*	18.4µM*	?
O=C(Cc1ccc([N+](=O)[O-])cc1)NCc1ccc2c(c1)OCO2	-2.6	0.0	26.6%	-11.1%	-25.0%	-2.9%
COc1ccc2[nH]cc(CCNC(=S)NC3CCCC3)c2c1	-7.3	18.1	10µM*	0.7%	-3.4%	?
CCc1ccc2nc(NC(=O)C3CSC4(C)CCC(=O)N34)sc2c1 (stereo unspecified)	-2.8	-55.3*	nt	-27.5%	?	nt
NCCSCc1ccco1	1.2	nt	nt	nt	nt	nt
SMILES	LDHA inh	IL1B secr inh	RORg inh	TDP1 cell CPT	DT40 TDP1 no CPT	VP16 counter
C=CCc1ccc(OCC(O)CO)c(OC)c1 (stereo unspecified)	2.6	8.7	4.6%	-1.2%	8.3%	-20.9%
Cc1c(-c2ccccc2)[nH]n2c(=O)c3c(nc12)CCCC3	-4.3	-23.6	12.1%	1.1%	-5.3%	?
COC(=O)Nc1nc2ccc(S(=O)c3ccccc3)cc2[nH]1 (stereo unspecified)	nt	nt	25.7%	?	8.41µM*	0.4%
O=C1CCCc2ccccc2N1Cc1cccc(F)c1	-1.8	24.7	30.0%	14.6µM*	11.6µM*	4.1%[10 µM]
COc1cccc(N2CC(C(=O)Nc3ccccc3C(=O)N3CCN(c4ccccc4)CC3)CC2=O)c1 (stereo unspecified)	-7.7	nt	nt	nt	nt	nt
COc1ccc(OCCC(=O)OCC(=O)NCc2ccco2)cc1	-3.9	5.5	-7.6%	20.6µM*	?	-1.2%
COc1ccc(/C=C/c2cc(C(=O)O)c3ccccc3n2)cc1O	33.2	nt	nt	nt	nt	nt
Cn1cc(C(c2ccccc2OCC(=O)O)c2cn(C)c3ccccc23)c2ccccc21	-5.8	-10.3	2.9%	11.6µM*	16.4µM*	-12.4%
CC(C)CN1C(=O)c2ccc(C(=O)Nc3ccncc3)cc2C1=O	-3.7	-13.2	?	?	?	20µM*
O=C(Nc1cccnc1N1CCCCC1)c1cc(C2CC2)[nH]n1	-2.6	nt	nt	nt	nt	nt
O=C(OCCC12CC3CC(CC(C3)C1)C2)c1ccc(NCc2cc(O)ccc2O)cc1	20.7	-120.6*	nt	1.84µM*	2.06µM*	nt
CCC(C)n1nnc2cc(S(=O)(=O)N3CCC(C(=O)NCc4ccc(OC)cc4)CC3)ccc21 (stereo unspecified)	2.6	nt	nt	nt	nt	nt
Cn1c(C=O)c(-c2ccc3c(c2)OCCO3)c2ccccc21	0.1	-8.4	nt	?	18.4µM*	nt
COCCn1c(N2CCN(Cc3c(Cl)cccc3Cl)CC2)nc2c1c(=O)[nH]c(=O)n2C	2.7	nt	nt	nt	nt	nt
COC(=O)NNC(=O)c1ccc(Cl)cc1Cl	-6.5	-4.1	-6.7%	-25.6%	10.6%	-0.2%
CN(C)c1ccc(NC(=O)Nc2ccc3snnc3c2)cc1	8.3	-21.7	-6.7%	-0.6%	-15.4%	6.7%
Nc1ccc(Oc2ccccc2-c2ccccc2)cc1	0.3	-56.8*	nt	4.6%	-26.7%	nt
CCOc1ccccc1NC(=O)C(CC)Sc1nc2ccncc2[nH]1 (stereo unspecified)	-15.9	11.0	-23.5%	?	16.4µM*	-5.3%
CCOC(=O)N1CCN(C(=O)c2ccc3c(=O)n(-c4ccc(OC)cc4OC)c(=S)[nH]c3c2)CC1	-5.9	-0.5	-18.2%	-28.1%	?	0.6%
C=CCNC(=S)N/N=C1/C=C(C)CC(C)(C)C1	5.9	nt	nt	nt	nt	nt
CC1=C(c2ccccc2)CCC1=O	-6.8	23.3	nt	1.9%	3.9%	nt
Brc1cccc(-c2n[nH]c(-c3ccccc3)n2)c1	-0.5	?	-12.4%	?	23.1µM*	-15.7%
COc1ccc([C@H]2CC(=O)C=C(c3ccc(Cl)c(C(F)(F)F)c3)C2)cc1OC	0.9	-56.4*	nt	?	?	nt
O=C(Nc1ccccc1Oc1ccccc1)c1cnccn1	-9.0	20.3	-14.9%	-10.4%	-16.0%	-5.5%
CS(=O)(=O)Cc1cccc(C(=O)NC(Cc2ccccc2)c2ccccc2)c1 (stereo unspecified)	0.2	nt	nt	nt	nt	nt
